# Assay results as given in article PMC7862700, “An all-to-all approach to the identification of sequence-specific readers for epigenetic DNA modifications on cytosine”.
# Experiments:
# Test in all cases: DAPPL (digital affinity profiling via proximity ligation, sequencing); 10 mM Tris-HCl pH 7.5, 50 mM NaCl, 1 mM DTT, 4% glycerol, room temperature, 30 min; GST-TFs on glutathione beads, 16-mer random dsDNA library, 0.1% formaldehyde crosslink after washing; high values mean tight binding
# FLI1 = biological target: T1, FLI1 (Homo sapiens, UniProt Q01543 1-452); conditions: protein: recombinant; tags: N-terminal GST; dsDNA, one strand shown
# T1 sequence: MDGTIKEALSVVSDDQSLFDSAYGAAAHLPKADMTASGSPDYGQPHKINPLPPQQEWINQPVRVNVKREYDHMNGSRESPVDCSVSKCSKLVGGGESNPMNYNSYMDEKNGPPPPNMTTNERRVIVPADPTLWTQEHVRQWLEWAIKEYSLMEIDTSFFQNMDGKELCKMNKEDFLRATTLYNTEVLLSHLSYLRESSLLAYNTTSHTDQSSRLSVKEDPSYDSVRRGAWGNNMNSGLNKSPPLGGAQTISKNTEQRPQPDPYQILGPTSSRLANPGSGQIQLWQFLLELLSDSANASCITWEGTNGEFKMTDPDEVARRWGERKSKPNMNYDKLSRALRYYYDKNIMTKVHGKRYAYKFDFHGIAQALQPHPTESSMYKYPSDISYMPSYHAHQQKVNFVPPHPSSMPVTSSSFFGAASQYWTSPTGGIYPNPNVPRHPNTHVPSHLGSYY
# Summary of the method: (§1)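 Human transcription factors fused to GST were expressed in yeast, captured on glutathione beads, given DNA barcodes and pooled with a GST-only negative control. Pools were incubated with 200 nmole of a 16-mer random double-stranded DNA library in Tris/NaCl/DTT/glycerol buffer at room temperature for 30 min. They were then washed, crosslinked with 0.1% formaldehyde, proximity-ligated (BsaI/T4 ligase, 1 h, 37 °C), PCR-amplified and sequenced on an Illumina NextSeq500. Binding signal is each 6-mer's read frequency for a factor divided by its frequency for the GST control.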
# ELK1 = biological target: T2, ELK1 (Homo sapiens, UniProt P19419 1-428); conditions: protein: recombinant; tags: N-terminal GST; dsDNA, one strand shown
# T2 sequence: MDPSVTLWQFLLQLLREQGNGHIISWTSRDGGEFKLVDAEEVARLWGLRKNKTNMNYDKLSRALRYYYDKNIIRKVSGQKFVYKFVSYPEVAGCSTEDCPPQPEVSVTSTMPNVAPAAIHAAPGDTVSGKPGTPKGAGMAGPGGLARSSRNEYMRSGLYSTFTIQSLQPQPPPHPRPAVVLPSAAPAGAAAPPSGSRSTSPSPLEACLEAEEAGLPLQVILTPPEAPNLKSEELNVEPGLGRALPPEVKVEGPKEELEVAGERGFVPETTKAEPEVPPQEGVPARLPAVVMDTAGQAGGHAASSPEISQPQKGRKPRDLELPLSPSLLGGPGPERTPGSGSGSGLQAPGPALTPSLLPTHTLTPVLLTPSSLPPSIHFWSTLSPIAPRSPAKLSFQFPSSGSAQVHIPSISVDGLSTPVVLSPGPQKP
# Summary of the method: as §1
# GABPA = biological target: T3, GABPA (Homo sapiens, UniProt Q06546 1-454); conditions: protein: recombinant; tags: N-terminal GST; dsDNA, one strand shown
# T3 sequence: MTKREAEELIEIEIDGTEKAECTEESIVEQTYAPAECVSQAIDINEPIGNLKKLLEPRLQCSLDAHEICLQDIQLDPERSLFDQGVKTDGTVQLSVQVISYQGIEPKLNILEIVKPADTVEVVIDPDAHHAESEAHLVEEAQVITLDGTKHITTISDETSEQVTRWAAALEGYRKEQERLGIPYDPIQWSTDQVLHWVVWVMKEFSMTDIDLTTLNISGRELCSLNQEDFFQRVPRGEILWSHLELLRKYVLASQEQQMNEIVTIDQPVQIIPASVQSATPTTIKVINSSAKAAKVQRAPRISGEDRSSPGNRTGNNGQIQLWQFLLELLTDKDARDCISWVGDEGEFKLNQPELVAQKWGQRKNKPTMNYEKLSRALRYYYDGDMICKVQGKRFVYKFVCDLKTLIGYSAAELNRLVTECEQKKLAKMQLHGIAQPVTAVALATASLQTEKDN
# Summary of the method: as §1
# ERG = biological target: T4, ERG (Homo sapiens, UniProt P11308 1-479); conditions: protein: recombinant; tags: N-terminal GST; dsDNA, one strand shown
# T4 sequence: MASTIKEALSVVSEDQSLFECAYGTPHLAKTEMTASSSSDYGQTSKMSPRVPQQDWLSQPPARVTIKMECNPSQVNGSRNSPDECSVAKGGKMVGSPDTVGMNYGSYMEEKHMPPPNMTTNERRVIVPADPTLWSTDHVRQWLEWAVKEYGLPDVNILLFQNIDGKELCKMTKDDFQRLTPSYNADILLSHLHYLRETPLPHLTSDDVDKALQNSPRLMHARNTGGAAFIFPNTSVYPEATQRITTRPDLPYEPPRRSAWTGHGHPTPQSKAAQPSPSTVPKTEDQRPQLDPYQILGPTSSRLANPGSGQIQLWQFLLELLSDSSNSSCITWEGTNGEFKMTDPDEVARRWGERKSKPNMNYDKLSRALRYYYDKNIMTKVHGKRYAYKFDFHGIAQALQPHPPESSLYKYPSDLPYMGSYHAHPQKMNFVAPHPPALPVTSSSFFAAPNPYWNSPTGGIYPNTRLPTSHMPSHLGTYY
# Summary of the method: as §1
# ELF1 = ELF1 (Homo sapiens, UniProt P32519 1-619); conditions: protein: recombinant; tags: N-terminal GST; dsDNA, one strand shown
# Sequence of ELF1 (P32519 whole entry): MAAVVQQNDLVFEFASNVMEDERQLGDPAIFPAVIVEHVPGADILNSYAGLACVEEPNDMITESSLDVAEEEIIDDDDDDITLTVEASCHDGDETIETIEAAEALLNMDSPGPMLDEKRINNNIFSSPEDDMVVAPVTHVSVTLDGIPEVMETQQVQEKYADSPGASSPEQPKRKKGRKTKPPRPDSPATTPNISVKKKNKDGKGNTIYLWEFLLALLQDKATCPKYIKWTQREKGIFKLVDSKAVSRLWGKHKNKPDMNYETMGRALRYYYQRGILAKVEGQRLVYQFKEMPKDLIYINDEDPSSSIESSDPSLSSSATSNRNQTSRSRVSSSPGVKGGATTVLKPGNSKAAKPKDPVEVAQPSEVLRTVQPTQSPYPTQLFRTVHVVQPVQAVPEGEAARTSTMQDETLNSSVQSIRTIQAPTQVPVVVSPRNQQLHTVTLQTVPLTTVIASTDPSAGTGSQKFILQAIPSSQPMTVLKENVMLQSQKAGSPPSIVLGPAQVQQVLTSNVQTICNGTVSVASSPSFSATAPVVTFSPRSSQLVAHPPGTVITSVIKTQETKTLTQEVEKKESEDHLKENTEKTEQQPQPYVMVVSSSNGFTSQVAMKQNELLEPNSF
# Summary of the method: as §1
# EHF = biological target: T5, EHF (Homo sapiens, UniProt Q9NZC4 1-300); conditions: protein: recombinant; tags: N-terminal GST; dsDNA, one strand shown
# T5 sequence: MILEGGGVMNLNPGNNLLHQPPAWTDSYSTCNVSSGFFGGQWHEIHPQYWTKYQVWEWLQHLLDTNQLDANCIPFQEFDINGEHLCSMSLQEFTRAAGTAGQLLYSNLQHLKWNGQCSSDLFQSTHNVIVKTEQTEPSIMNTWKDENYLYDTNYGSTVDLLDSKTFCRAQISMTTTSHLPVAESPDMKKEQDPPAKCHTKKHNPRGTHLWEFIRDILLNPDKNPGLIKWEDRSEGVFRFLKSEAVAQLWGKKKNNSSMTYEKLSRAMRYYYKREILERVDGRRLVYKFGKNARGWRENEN
# Summary of the method: as §1
# SPI1 = SPI1 (Homo sapiens, UniProt P17947 1-270); conditions: protein: recombinant; tags: N-terminal GST; dsDNA, one strand shown
# Summary of the method: as §1
# SPIB = SPIB (Homo sapiens, UniProt Q01892 1-262); conditions: protein: recombinant; tags: N-terminal GST; dsDNA, one strand shown
# Sequence of SPIB (Q01892 whole entry): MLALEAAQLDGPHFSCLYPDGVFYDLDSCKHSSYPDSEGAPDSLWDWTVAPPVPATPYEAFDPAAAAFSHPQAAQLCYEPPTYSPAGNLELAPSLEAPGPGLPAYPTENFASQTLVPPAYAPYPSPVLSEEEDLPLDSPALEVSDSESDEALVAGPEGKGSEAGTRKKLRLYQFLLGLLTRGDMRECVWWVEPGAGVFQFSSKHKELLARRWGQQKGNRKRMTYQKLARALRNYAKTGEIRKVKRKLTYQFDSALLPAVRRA
# Summary of the method: as §1
# ELK3 = biological target: T6, ELK3 (Homo sapiens, UniProt P41970 1-407); conditions: protein: recombinant; tags: N-terminal GST; dsDNA, one strand shown
# T6 sequence: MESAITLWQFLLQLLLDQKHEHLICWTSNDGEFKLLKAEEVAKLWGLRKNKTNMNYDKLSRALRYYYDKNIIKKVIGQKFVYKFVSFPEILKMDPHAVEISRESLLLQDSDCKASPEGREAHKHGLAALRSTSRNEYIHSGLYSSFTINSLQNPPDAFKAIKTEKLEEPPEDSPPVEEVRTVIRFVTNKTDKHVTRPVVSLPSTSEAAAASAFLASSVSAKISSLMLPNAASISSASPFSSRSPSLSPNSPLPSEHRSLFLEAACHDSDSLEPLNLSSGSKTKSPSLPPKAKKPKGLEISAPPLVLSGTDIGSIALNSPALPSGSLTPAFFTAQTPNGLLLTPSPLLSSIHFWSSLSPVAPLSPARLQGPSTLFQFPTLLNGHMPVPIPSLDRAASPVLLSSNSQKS
# Summary of the method: as §1
# FEV = biological target: T7, FEV (Homo sapiens, UniProt Q99581 1-238); conditions: protein: recombinant; tags: N-terminal GST; dsDNA, one strand shown
# T7 sequence: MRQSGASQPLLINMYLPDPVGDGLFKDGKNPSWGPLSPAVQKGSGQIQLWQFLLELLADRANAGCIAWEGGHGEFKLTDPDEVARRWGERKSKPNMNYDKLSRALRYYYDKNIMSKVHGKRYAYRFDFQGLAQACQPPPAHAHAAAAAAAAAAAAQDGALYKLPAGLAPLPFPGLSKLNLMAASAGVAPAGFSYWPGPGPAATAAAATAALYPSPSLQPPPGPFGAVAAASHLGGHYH
# Summary of the method: as §1
# ETV5 = ETV5 (Homo sapiens, UniProt P41161 1-510); conditions: protein: recombinant; tags: N-terminal GST; dsDNA, one strand shown
# Sequence of ETV5 (P41161 whole entry): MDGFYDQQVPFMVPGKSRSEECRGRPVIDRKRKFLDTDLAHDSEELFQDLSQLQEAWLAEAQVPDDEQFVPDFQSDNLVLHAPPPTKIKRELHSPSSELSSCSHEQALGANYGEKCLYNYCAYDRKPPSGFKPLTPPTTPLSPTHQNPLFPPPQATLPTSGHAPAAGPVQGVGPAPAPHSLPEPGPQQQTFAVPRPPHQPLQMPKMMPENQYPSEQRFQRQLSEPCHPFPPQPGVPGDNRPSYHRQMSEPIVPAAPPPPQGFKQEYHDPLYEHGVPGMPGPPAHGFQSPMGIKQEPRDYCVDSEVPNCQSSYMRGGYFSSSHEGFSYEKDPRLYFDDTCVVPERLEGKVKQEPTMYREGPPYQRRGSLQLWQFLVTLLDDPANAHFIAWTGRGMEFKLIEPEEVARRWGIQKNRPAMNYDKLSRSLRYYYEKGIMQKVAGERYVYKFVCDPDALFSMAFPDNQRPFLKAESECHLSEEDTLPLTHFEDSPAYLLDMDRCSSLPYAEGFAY
# Summary of the method: as §1
# HSF1 = HSF1 (Homo sapiens, UniProt Q00613 1-529); conditions: protein: recombinant; tags: N-terminal GST; chain copies: 3; dsDNA, one strand shown
# Sequence of HSF1 (Q00613 whole entry): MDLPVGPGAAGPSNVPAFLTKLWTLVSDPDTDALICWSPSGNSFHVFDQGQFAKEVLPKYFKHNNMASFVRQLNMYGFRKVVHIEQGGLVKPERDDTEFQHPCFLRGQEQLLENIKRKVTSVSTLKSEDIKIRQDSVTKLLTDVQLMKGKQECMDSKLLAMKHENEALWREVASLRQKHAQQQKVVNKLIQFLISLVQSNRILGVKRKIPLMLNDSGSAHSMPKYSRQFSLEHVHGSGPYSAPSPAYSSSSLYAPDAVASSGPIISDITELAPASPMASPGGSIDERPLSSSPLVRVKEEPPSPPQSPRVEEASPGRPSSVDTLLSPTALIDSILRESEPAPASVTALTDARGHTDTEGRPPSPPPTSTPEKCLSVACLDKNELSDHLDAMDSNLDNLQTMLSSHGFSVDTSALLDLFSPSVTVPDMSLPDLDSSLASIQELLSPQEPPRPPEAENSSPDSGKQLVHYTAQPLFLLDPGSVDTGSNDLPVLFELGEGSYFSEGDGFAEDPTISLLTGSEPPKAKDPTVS
# Summary of the method: as §1
# SPIC = biological target: T8, SPIC (Homo sapiens, UniProt Q8N5J4 1-248); conditions: protein: recombinant; tags: N-terminal GST; dsDNA, one strand shown
# T8 sequence: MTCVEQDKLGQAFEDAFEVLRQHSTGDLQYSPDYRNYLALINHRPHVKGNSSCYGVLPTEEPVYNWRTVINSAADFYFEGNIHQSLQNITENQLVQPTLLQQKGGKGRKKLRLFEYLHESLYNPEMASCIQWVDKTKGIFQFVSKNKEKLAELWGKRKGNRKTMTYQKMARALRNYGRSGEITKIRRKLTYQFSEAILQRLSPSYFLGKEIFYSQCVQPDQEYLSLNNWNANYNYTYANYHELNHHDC
# Summary of the method: as §1
# ELF4 = ELF4 (Homo sapiens, UniProt Q99607 1-663); conditions: protein: recombinant; tags: N-terminal GST; dsDNA, one strand shown
# Sequence of ELF4 (Q99607 whole entry): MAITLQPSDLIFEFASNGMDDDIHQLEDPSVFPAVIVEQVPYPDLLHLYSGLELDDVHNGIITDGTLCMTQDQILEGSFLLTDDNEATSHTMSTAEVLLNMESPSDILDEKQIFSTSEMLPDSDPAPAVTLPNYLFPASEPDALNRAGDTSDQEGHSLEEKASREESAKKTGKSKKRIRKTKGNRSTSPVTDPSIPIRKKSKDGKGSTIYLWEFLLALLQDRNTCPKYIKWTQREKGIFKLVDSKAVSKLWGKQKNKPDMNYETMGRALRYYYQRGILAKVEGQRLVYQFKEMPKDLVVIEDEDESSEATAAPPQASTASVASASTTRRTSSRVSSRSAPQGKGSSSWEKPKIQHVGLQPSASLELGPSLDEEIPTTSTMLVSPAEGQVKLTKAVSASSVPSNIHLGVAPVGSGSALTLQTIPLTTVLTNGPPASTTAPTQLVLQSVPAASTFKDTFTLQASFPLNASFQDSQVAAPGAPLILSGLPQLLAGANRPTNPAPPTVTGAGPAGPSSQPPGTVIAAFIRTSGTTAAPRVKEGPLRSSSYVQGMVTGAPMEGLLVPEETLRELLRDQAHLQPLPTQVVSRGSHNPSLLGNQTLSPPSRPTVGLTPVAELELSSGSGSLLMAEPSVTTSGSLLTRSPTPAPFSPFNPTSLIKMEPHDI
# Summary of the method: as §1
# ELK4 = biological target: T9, ELK4 (Homo sapiens, UniProt P28324-2 1-405); conditions: protein: recombinant; tags: N-terminal GST; dsDNA, one strand shown
# T9 sequence: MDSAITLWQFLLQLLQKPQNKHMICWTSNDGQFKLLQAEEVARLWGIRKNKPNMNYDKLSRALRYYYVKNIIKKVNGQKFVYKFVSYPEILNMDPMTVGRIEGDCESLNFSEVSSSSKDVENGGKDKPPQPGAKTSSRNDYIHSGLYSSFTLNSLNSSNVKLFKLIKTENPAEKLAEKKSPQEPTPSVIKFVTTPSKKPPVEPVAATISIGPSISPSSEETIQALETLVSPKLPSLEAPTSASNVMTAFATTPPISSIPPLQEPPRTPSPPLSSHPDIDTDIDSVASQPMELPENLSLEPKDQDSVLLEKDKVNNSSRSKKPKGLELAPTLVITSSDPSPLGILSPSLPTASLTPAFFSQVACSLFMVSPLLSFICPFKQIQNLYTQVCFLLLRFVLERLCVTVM
# Summary of the method: as §1
# ETV2 = biological target: T10, ETV2 (Homo sapiens, UniProt O00321 1-342); conditions: protein: recombinant; tags: N-terminal GST; dsDNA, one strand shown
# T10 sequence: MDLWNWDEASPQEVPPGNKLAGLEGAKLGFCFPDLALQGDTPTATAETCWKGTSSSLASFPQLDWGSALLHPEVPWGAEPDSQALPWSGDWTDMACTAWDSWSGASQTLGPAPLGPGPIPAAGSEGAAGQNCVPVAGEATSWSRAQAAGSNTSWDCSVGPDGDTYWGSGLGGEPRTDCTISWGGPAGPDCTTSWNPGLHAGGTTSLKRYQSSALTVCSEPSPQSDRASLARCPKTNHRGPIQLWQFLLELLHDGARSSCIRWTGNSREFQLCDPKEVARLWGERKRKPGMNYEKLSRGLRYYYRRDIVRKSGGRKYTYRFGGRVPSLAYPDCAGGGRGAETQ
# Summary of the method: as §1
# ELF3 = biological target: T11, ELF3 (Homo sapiens, UniProt P78545 1-371); conditions: protein: recombinant; tags: N-terminal GST; dsDNA, one strand shown
# T11 sequence: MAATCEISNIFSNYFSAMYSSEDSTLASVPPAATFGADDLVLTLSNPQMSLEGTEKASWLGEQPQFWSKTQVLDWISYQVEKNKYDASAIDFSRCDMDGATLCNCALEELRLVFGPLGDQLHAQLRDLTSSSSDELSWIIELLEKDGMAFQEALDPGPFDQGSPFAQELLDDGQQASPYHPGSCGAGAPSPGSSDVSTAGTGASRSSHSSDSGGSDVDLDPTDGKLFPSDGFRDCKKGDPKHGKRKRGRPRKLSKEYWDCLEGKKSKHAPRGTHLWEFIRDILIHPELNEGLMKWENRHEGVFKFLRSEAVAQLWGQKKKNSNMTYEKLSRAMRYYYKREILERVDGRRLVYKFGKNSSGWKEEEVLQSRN
# Summary of the method: as §1
# CRX = CRX (Homo sapiens, UniProt O43186 1-299); conditions: protein: recombinant; tags: N-terminal GST; dsDNA, one strand shown
# Sequence of CRX (O43186 whole entry): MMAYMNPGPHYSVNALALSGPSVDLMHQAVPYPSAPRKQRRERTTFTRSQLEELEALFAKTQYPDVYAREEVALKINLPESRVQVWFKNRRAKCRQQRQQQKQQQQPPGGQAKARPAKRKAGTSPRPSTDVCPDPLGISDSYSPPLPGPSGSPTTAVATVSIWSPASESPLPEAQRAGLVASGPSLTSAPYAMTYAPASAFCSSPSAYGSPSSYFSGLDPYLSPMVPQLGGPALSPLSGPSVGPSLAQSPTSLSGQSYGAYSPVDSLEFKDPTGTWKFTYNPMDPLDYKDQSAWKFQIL
# Summary of the method: as §1
# ETV1 = ETV1 (Homo sapiens, UniProt P50549 1-477); conditions: protein: recombinant; tags: N-terminal GST; dsDNA, one strand shown
# Sequence of ETV1 (P50549 whole entry): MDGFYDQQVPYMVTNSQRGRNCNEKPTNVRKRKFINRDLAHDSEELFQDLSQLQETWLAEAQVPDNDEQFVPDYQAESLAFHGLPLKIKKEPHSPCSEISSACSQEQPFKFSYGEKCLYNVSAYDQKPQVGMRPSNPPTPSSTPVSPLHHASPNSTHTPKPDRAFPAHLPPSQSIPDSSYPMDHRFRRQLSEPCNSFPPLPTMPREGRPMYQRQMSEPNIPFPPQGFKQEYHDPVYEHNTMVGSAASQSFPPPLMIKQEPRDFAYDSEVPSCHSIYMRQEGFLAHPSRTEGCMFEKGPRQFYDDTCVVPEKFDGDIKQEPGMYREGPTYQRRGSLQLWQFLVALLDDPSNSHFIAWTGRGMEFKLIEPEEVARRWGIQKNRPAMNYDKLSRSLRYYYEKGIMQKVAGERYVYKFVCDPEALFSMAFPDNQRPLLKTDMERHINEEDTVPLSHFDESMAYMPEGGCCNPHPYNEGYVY
# Summary of the method: as §1
sequence,measurement,setting,value
TAATTG,binding signal,FLI1,"1.38 fold enrichment (6-mer frequency, TF over GST control)"
same,binding signal,ELK1,"1.43 fold enrichment (6-mer frequency, TF over GST control)"
same,binding signal,GABPA,"1.38 fold enrichment (6-mer frequency, TF over GST control)"
same,binding signal,ERG,"1.27 fold enrichment (6-mer frequency, TF over GST control)"
same,binding signal,ELF1,"1.3 fold enrichment (6-mer frequency, TF over GST control)"
same,binding signal,EHF,"1.37 fold enrichment (6-mer frequency, TF over GST control)"
same,binding signal,SPI1,"1.47 fold enrichment (6-mer frequency, TF over GST control)"
same,binding signal,SPIB,"1.37 fold enrichment (6-mer frequency, TF over GST control)"
same,binding signal,ELK3,"1.5 fold enrichment (6-mer frequency, TF over GST control)"
same,binding signal,FEV,"1.32 fold enrichment (6-mer frequency, TF over GST control)"
same,binding signal,ETV5,"1.4 fold enrichment (6-mer frequency, TF over GST control)"
same,binding signal,HSF1,"1.42 fold enrichment (6-mer frequency, TF over GST control)"
same,binding signal,SPIC,"1.31 fold enrichment (6-mer frequency, TF over GST control)"
same,binding signal,ELF4,"1.36 fold enrichment (6-mer frequency, TF over GST control)"
same,binding signal,ELK4,"1.35 fold enrichment (6-mer frequency, TF over GST control)"
same,binding signal,ETV2,"1.44 fold enrichment (6-mer frequency, TF over GST control)"
same,binding signal,ELF3,"1.49 fold enrichment (6-mer frequency, TF over GST control)"
same,binding signal,CRX,"1.82 fold enrichment (6-mer frequency, TF over GST control)"
same,binding signal,ETV1,"1.35 fold enrichment (6-mer frequency, TF over GST control)"
